Reference: PubChem BioAssay AID1851 (National Center for Advancing Translational Sciences (NCATS), 2009)
Where “and” joins values, the source holds several entries; their conditions need not be identical. Equal entries are not always repeated. The whole screen tested about 16,000 compounds, of which about 4,000 (25%) were called active. Another 26% or so got no clear call; they are omitted. These entries were drawn from the full list. Unmarked numbers belong to inactive results. Calls come from the whole dose curve; as a rule, active = well fitted curve in the direction sought with a large enough effect; inconclusive = small, poorly fitted or top-dose-only effect, or effect the other way; inactive = no such curve, though single readings can be large or run the other way.

Each compound was assayed against Cytochrome P450 2C9 (Homo sapiens) (UniProt P11712) (assay: Cytochrome panel assay with activity outcomes). Settings: recombinant CYP, pro-luciferin dealkylation, luminescence, p450-cyp2c9; series mostly up to 57.1 µM.
% is set by controls: 0 for no effect and ±100 for the full control effect.

Chain of Cytochrome P450 2C9 (Homo sapiens) (P11712 whole entry, looked up): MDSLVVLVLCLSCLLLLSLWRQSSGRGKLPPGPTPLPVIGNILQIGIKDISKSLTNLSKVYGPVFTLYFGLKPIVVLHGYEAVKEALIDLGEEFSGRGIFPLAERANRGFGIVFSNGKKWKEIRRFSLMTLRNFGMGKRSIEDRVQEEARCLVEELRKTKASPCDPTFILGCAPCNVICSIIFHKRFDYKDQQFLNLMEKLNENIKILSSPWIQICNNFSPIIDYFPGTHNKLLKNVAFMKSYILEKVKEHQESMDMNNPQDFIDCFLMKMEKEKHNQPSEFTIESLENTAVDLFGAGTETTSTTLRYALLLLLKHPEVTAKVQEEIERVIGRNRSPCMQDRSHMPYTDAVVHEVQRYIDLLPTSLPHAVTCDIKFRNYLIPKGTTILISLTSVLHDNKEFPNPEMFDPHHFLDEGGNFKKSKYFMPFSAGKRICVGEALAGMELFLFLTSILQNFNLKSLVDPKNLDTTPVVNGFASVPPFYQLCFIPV

Row | Compound | AC50 | activity, negative = inhibition
1 | Cc1ccc(-c2ccc(/C=N/N3C(=O)C4C5C=CC(C6CC56)C4C3=O)o2)c([N+](=O)[O-])c1 (stereo not drawn) | 5.01 µM (active) | –
2 | CC1(C)S[C@@H]2[C@H](NC(=O)[C@@H](NC(=O)N3CCNC3=O)c3ccccc3)C(=O)N2[C@H]1C(=O)O | – | -10.6% [at 25.6 µM]
3 | COC(=O)[C@@]1(Cc2ccc(F)cc2)[C@H]2c3cc(C(=O)N(C)C)n(CCCNc4ccc(C(F)(F)F)cc4Cl)c3C[C@H]2CN1C(=O)c1ccccc1 | 20 µM (active) | –
4 | CCOC(=O)Cc1c(C)nc2c(C#N)c[nH]n2c1=O | 12.6 µM (active) | –
5 | Cc1sc(NC(=O)c2ccco2)c(C(c2cccnc2)N2CCCC2)c1C (stereo not drawn) | 2.51 µM (active) | –
6 | COc1ccc(C2(C(=O)N3CCOCC3)CCCC2)cc1 | inactive | –
7 | Cc1ccccc1/C=N\NC(=O)c1csnn1 | inactive | –
8 | COc1cccc(-c2nccc(-n3ccnc3)n2)c1 | – | -24.4% [at 2.29 µM]
9 | C=CCn1c(SCC(=O)Nc2ncc(Cc3ccc(Br)cc3)s2)nnc1-c1ccncc1 | inactive | –
10 | CCCc1ncc(C[n+]2ccccc2C)c(N)n1 | inactive | –
11 | NC1(C(=O)O)C[C@@H](C(=O)O)[C@H](C(=O)O)C1 | inactive | –
12 | COCCNC(=O)c1onc(CSc2ccccc2F)c1C(=O)O | 15.8 µM (active) | –
13 | Clc1ccc(-c2nc3ncccn3c2Nc2ccc3c(c2)OCCO3)cc1 | 4.47 µM (active) | –
14 | COc1ccc(-c2ccc(=N)n(CCCC(=O)O)n2)cc1 | 3.16 µM (active) | –
15 | COc1ccc(CNC(=O)c2csc(Cc3ccc(Cl)cc3)n2)cc1 | 3.98 µM (active) | –
16 | O=C(O)[C@H]1C[C@@H](CP(=O)(O)O)CCN1 | inactive | –
17 | Cc1ccc(C)c(NC(=O)C2CC(O)CN2C(=O)OC(C)(C)C)c1 (stereo not drawn) | inactive | –
18 | C=CC[C@@H]1C=C[C@H](O/N=C(\C)CCN2CCCCc3nc(C)c(C)cc32)[C@H](CO)O1 | – | 0.735% [at 11.4 µM]
19 | CCOC(=O)COc1ccc(/C=C/[N+](=O)[O-])c(OCC(=O)OCC)c1 | 7.94 µM (active) | –
20 | CC(Oc1ccc(O)cc1)(P(=O)(O)O)P(=O)(O)O | inactive | –
21 | O=C(C1CCN(S(=O)(=O)c2cccc3nsnc23)CC1)N1CCc2ccccc21 | 10 µM (active) | –
22 | COc1ccc(N2C(=O)CSC2c2cccc(F)c2)c(OC)c1 (stereo not drawn) | inactive | –
23 | O=C1C(=O)c2ccccc2C(O)=C1C(CCc1ccccc1)C1=C(O)c2ccccc2C(=O)C1=O | 3.16 µM (active) | –
24 | OC[C@@H](O)[C@@H](O)[C@@H](O)[C@@H](O)c1nc2ccc(Cl)cc2[nH]1 | – | -5.01% [at 11.4 µM]

Row | Compound | AC50 | activity, negative = inhibition
25 | CC(=O)OC[C@@H]1O[C@H](C/C=N\O[C@@H](C)c2cn([C@H](CO)Cc3ccccc3)nn2)C=C[C@@H]1OC(C)=O | – | 8% [at 11.4 µM] and -8.02% [at 11.4 µM]
26 | CCN1CCc2c(sc(N)c2C(N)=O)C1 | inactive | –
27 | Cc1nc(N2CCOCC2)nc(N2CCN(c3ccccc3)CC2)c1[N+](=O)[O-] | 3.16 µM (active) | –
28 | COc1ccccc1-c1cncnc1NCc1cccc(C)c1 | – | -10.6% [at 2.29 µM]
29 | c1ccc(CNc2ccnc(-c3ccc4c(c3)OCO4)n2)cc1 | – | -0.997% [at 2.29 µM]
30 | O=C(c1c(O)c2ccc(Cl)cc2[nH]c1=O)C1CC1 | inactive | –
31 | CC1=C(C#N)C(Nc2ccc(Cl)cn2)(C(F)(F)F)C(=O)N1 (stereo not drawn) | 14.1 µM (active) | –
32 | CCn1cc(-c2nnnn2-c2ccc(Cl)cc2)c(=O)c2ccccc21 | inactive | –
33 | COc1ccc(C(C)(C)C)cc1NC(=O)c1cncc(Br)c1 | 20 µM (active) | –
34 | CC(C)C[C@@H](N)C(=O)Nc1ccc2ccccc2c1 | – | -7.85% [at 11.4 µM]
35 | COc1ccc(NC(=O)c2ccc(-c3ccc(-c4noc(C)n4)cc3C)cc2)cc1OCCN(C)C | inactive | –
36 | Cc1nc2cnc(N(C)C)nc2n(CCc2ccccc2)c1=O | 12.6 µM (active) | –
37 | COc1ccc(-c2cc([C@H](O)[C@@H]3CCCCN3)c3ccccc3n2)cc1 | – | 3.54% [at 11.4 µM]
38 | COc1ncc2nc(-c3ccc(Cl)cc3)c(=O)n(-c3ccccc3)c2n1 | inactive | –
39 | O=c1c(-c2ccc(F)cc2)nc2cnc(N3CCOCC3)nc2n1C1CC1 | inactive | –
40 | COc1ccccc1CNC(=O)CSc1nc2nc(C)cc(C)n2n1 | inactive | –
41 | COc1ccc2c(c1)C(c1ccc([N+](=O)[O-])cc1)=NNC(c1ccco1)=N2 | 14.1 µM (active) | –
42 | Cn1c(=O)c(C(=O)CN2CCOCC2)c(N)n(Cc2ccccc2)c1=O | inactive | –
43 | Clc1ccc(C2=C3CCCCn4c(-c5ccccc5)c[n+](c43)C2)cc1 | inactive | –
44 | C[C@@H](CN(C)C)CN1c2ccccc2CCc2ccccc21 | inactive | –
45 | CN1CCN(c2ncncc2-c2ccoc2)CC1 | – | 17.1% [at 2.29 µM]
46 | N#C/C(=C\c1ccc(Oc2ccc(C(F)(F)F)cc2[N+](=O)[O-])cc1)c1nc2ccccc2[nH]1 | 3.98 µM (active) | –
47 | CC(C)Cn1c(=O)n(C)c(=O)c2[nH]cnc21 | inactive | –
48 | CS(=O)(=O)c1ccc([C@H](O)[C@H](CO)NC(=O)C(Cl)Cl)cc1 | – | 12.9% [at 25.6 µM]

Row | Compound | AC50 | activity, negative = inhibition
49 | COc1ccc(Oc2c(C=O)c3ccccc3n2C)cc1 | inactive | –
50 | COc1ccccc1CNc1ncncc1-c1cccc(NS(C)(=O)=O)c1 | – | -27.7% [at 2.29 µM]
51 | CCN=C(Nc1ccc(Cl)cc1)c1cccnc1 | inactive | –
52 | O=C(c1ccco1)N1CCC2(CC1)CN(c1ccc(-c3ccccc3)cc1)C2 | inactive | –
53 | Cc1cccc(N2CCN(CC(=O)Nc3ccc(-n4cnnn4)cc3)CC2)c1C | inactive | –
54 | COC(=O)Cn1c(=N)n(CCN2CCCCC2)c2ccccc21 | inactive | –
55 | COC(=O)c1ccc(C2C(Oc3ccccc3)C(=O)N2CCc2ccc(OC)c(OC)c2)cc1 (stereo not drawn) | inactive | –
56 | CC1CC(C)CN(CCCNC(=O)C2CCCN(c3nnc(N4CCCC4=O)s3)C2)C1 (stereo not drawn) | inactive | –
57 | Cc1ncc([N+](=O)[O-])n1CC(=O)NCc1ccccc1 | inactive | –
58 | CC(C)CCNc1ncnc2[nH]ncc12 | – | 6.22% [at 11.4 µM]
59 | NC(N)=NC(=O)c1nc(Cl)c(N)nc1N | inactive | –
60 | CN(C)Cc1ccccc1-c1ccc2ncnc(NC3CCNCC3)c2c1 | – | 7.8% [at 2.29 µM]
61 | Cc1ccc(OCCNC(=O)c2cc(-n3cnnc3)ccc2Cl)cc1C | 11.2 µM (active) | –
62 | CCN(CC)CCc1nc(-c2ccccc2)no1 | inactive | –
63 | CC1CN(C(=O)CN2C(=O)NC3(CCCCCC3)C2=O)CC(C)O1 (stereo not drawn) | inactive | –
64 | CC(=O)c1cccc(NS(=O)(=O)c2ccc(N/C=C\C(=O)c3ccc(F)cc3)cc2)c1 | 2.82 µM (active) | –
65 | CCN(C(=O)c1cnc(N2CCN(c3ncccn3)CC2)c2ccccc12)c1cccc(Cl)c1 | 3.16 µM (active) | –
66 | Cc1nn(C(=O)c2cccnc2)c(C)c1Sc1ccc(Br)cc1 | 10 µM (active) | –
67 | NCCC(=O)NCCc1cnc[nH]1 | inactive | –
68 | N#Cc1cccc(-c2nc3cnc(N4CCOCC4)nc3n(C3CC3)c2=O)c1 | inactive | –
69 | COC(=O)c1sccc1NC(=O)CSc1cc(Cl)ccc1Cl | 7.08 µM (active) | –
70 | O=C(O)c1ccc(C(=O)c2ccccc2C(=O)O)cc1C(=O)O | – | -6.86% [at 11.4 µM]
71 | O=C(O)C[C@H](Cc1ccc2c(c1)OCO2)C(=O)O | – | -23.6% [at 11.4 µM]
72 | O=C(Nc1ccccc1)c1ccccc1CC[N+](=O)[O-] | inactive | –

Row | Compound | AC50 | activity, negative = inhibition
73 | CCCCc1c(O)nc(SCCN(C)C)n(-c2ccccc2)c1=O | inactive | –
74 | COc1ccc(NC(=O)N2CC3(CCN(S(=O)(=O)c4ccccc4)CC3)C2)cc1 | inactive | –
75 | O=c1cnc2cnc(Oc3ccccc3)nc2n1CCc1ccccc1 | 3.16 µM (active) | –
76 | CCOC(=O)CC(=O)CSc1nc(-c2cccnc2)cc(C)c1C#N | 1.26 µM (active) | –
77 | COC(=O)[C@H](C)[C@@H]1C[C@@]1(C)[C@@H](NC(=O)OCc1ccccc1)c1ccccc1 | 5.01 µM (active) | –
78 | CC1(C)S[C@@H]2[C@H](NC(=O)[C@@H](N)c3ccccc3)C(=O)N2[C@H]1C(=O)O[C@H]1OC(=O)c2ccccc21 | inactive | –
79 | O=[N+]([O-])c1ccc2c(N=Nc3ccc4ccccc4c3O)c(O)cc(S(=O)(=O)O)c2c1 | 3.16 µM (active) | –
80 | CN1CCN(c2ccc([N+](=O)[O-])cc2C(=O)N2CCOCC2)CC1 | inactive | –
81 | Cc1ccc(NCCC(=O)c2ccc(Cl)cc2)cc1C | inactive | –
82 | O=C(c1ccc2c(c1)OCCO2)C1CCN(S(=O)(=O)c2ccccc2F)CC1 | inactive | –
83 | CCCCN(C(=O)Nc1ccc(OCC)cc1)C1CCN(C(C)=O)CC1 | inactive | –
84 | COc1ccc(CNc2ncncc2-c2cccc(C#N)c2)c(OC)c1 | – | -28.7% [at 2.29 µM]
85 | CCNc1ncc2ncc(=O)n(C[C@H]3CCCO3)c2n1 | inactive | –
86 | C/C(=N\NC(=S)Nc1ccc(F)cc1)C1CC1 | inactive | –
87 | Cc1ccc(SCc2ccc(C(=O)NCc3ccncc3)cc2)cc1 | 0.0126 µM (active) | –
88 | C=CCSC1=Nc2sccc2C2=NC(=O)CN12 | inactive | –
89 | CN1CCC[C@@H](CC2c3ccccc3Sc3ccccc32)C1 | – | -1.06% [at 25.6 µM]
90 | CCCCN1C(=O)C(NC(=O)C2CC2)(C(F)(F)F)C2=C1CC(C)(C)CC2=O (stereo not drawn) | 6.31 µM (active) | –
91 | S=C(S)O[C@@H]1C[C@@H]2C[C@H]1[C@@H]1CCC[C@H]21 | 3.98 µM (active) | –
92 | Cc1ccc2nc(SCC(=O)Nc3nnc(SCC(N)=O)s3)[nH]c2c1 | 11.2 µM (active) | –
93 | O[C@@H](c1ccccc1)C1CCN(CCc2ccccc2)CC1 | inactive | –
